TGFb inhibitor – blocks TGF-b signaling; Potency, µM (top dose mostly 46.1 µM), inactives show top-dose activity, negative = inhibition, hits mostly inhibitors; AID 588855; 410,000 tested, 1.2% active; HepG2 CAGA-GFP TGF-b/SMAD3 reporter, GFP fluorescence, 18 h; TGF-beta stimulated, 500 pg/mL final; note: potency is the fitted concentration of half-maximal effect; % is set by controls: 0 for no effect and ±100 for the full control effect; nearly all actives have a fitted effect of over 65% in size
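TGF-beta reporter screen: HEPG2 CAGA-GFP, 1% FBS, 500 pg/mL TGF-beta final, 18 h; per-cell GFP summed per well; curves fitted and categorized by class.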
ATXN2 expr inh – reduces ATXN2 reporter expression in HEK-293 cells; HEK-293 ATXN2-luciferase reporter, luminescence, 24 h; Potency, µM (highest dose often 57 µM), without a hit: at the highest dose activity change, negative = inhibition, actives largely listed as inhibitors; 360,000 tested, 0.72% active; note: potency is the fitted concentration of half-maximal effect; % is set by controls: 0 for no effect and ±100 for the full control effect; nearly all actives have a fitted effect of over 55% in size
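ATXN2-luciferase reporter cells (luciferase flanked by upstream and downstream ATXN2 gene portions) were treated 24 h at 37 °C with compounds at up to 57 uM. SteadyGlo luminescence gave expression; GF-AFC fluorescence gave viability.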
ATXN viability – cell viability loss in ATXN counter-screen; S2 cells (HEK-293 line with an ATXN2-luciferase reporter) viability, CellTiter-Fluor protease fluorescence, 24 h; Potency, µM (top dose mostly 56.7 µM), actives largely listed as cytotoxic; 400,000 tested, 0.49% active; note: potency is the fitted concentration of half-maximal effect; nearly all actives have a fitted effect of over 40% in size
HepG2 viability – counter-screen for TGF-b inhibitors: cytotoxicity in HepG2 cells. Potency, µM (series often up to 46.1 µM), for inactives: at the highest dose activity change, negative = cytotoxicity, actives largely listed as cytotoxic. HepG2 CAGA-GFP viability, ATP luminescence, 18 h. 410,000 tested, 0.76% active; note: potency is the fitted concentration of half-maximal effect
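CellTiter-Glo luminescence gave cytotoxicity after 18 hours at 37 degrees C. The cells were HepG2 CAGA-GFP in 1% FBS DMEM, stimulated with 500 pg/mL TGF-beta after compound addition. %Activity was normalised to no-cell wells (complete cell-killing) and DMSO (no toxicity), and curves were fitted and classified.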
IL-1B inflam inh – inflammasome signaling inhibition, IL-1 beta readout | THP-1 LPS/ATP IL-1B secretion, AlphaLISA, 16 h; hits give low values | activity change, % at 57.5 µM | 360,000 tested, 4.7% active | AID 743279; in the data active = activity change below about -50%; inconclusive = mostly about -30% to -49%; note: % is set by controls: 0 for no effect and ±100 for the full control effect
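Secreted IL-1B measured by AlphaLISA bead assay after 16 h compound exposure of THP-1 cells; compounds (final up to 57.5 uM) added 1 h before LPS (250 ng/mL) and ATP (1.25 mM) stimulation; lower signal means less secretion.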
The depositor's hits bear a star; i = inactive; ? = inconclusive; . = no result given; ! = not confirmed by another sample. This is a sample that favours compounds with a hit; in the whole collection about 5.7% have one here. Unless noted, calls come from the whole dose curve; as a rule, active = well fitted curve in the direction sought with a large enough effect; inconclusive = small, poorly fitted or top-dose-only effect, or another doubt; inactive = no such curve, though single readings can be large; an effect the other way counts as inactive or inconclusive.

SMILES	TGFb inhibitor	ATXN2 expr inh	ATXN viability	HepG2 viability	IL-1B inflam inh
COc1cc(C(=O)NCCSc2c(-c3ccccc3)[nH]c3ccccc23)cc(OC)c1OC	?	?	?	-14%	.
CCn1c(O)c(N=Nc2ccc(S(=O)(=O)N3CCOCC3)cc2)c(=O)n(CC)c1=S	-12%	0%	i	-44%	-84*
CC1=NCCc2c1[nH]c1cc(O)ccc21	141%	2%	.	0%	6
O=C1NCN(c2ccccc2)C12CCN(C(c1ccccc1OC(F)(F)F)c1nnnn1C1CCCC1)CC2 (configuration not stated)	-26%	-38%	?	-14%	15
O=C(c1ccc(F)c([N+](=O)[O-])c1)N1CC2CC(C1)c1cccc(=O)n1C2 (configuration not stated)	-1%	.	?	2%	-52*
OC(Cn1c2ccccc2c2ccccc21)C[n+]1cccc2ccccc21 (configuration not stated)	?	?	22µM*	-96%	-68*
CC1CN(C(=O)c2ccc(S(=O)(=O)Nc3ccccc3F)cc2)CC(C)O1 (configuration not stated)	17%	6%	?	10%	-2
COc1cc([C@@H]2c3cc4c(cc3[C@H](O)[C@H]3COC(=O)[C@@H]23)OCO4)cc(OC)c1OC	-9%	?	.	15%	.
Cc1ccccc1C(=O)N1Cc2cnnn2-c2ccccc2C1C#N (configuration not stated)	?	7%	i	-1%	12
O=C(CN1CC=C(c2ccccc2)CC1)Nc1cc(Cl)ccc1Cl	13µM*	-1%	i	-11%	i
C[C@]12Cc3cn[nH]c3C[C@@H]1CC[C@@H]1[C@@H]2CC[C@@]2(C)[C@H]1CC[C@]2(C)O	.	-11%	i	.	.
Cc1ccc(C2CC3CCC(C2)N3Cc2ccccc2F)cc1 (configuration not stated)	-1%	-9%	i	-5%	-85*
COc1ccc(OC)c(C[C@H](C)N)c1	.	.	i	.	.
Cc1ccc2oc(=O)n(CC(=O)c3ccc(F)cc3)c2c1	-14%	-10%	i	1%	0
CC(C)CC1C(=O)N2CCC[C@H]2[C@]2(O)O[C@](NC(=O)[C@@H]3C=C4c5cccc6[nH]c(Br)c(c56)C[C@H]4N(C)C3)(C(C)C)C(=O)N12 (some centres not stated)	?	.	.	-25%	.
Clc1ccc(COC(Cn2ccnc2)c2ccc(Cl)cc2Cl)c(Cl)c1 (configuration not stated)	?	?	?	16µM*!	?
CCCC12CN3CCN(CC(C3)/C1=N\NC(=O)c1ccncc1)C2	-19%	-13%	i	6%	-2
O=C1NC(=S)NC(=O)C1=Cc1cccn1-c1ccc(O)cc1	?	24µM*	19µM*	-108%	-102*
COc1cc(C)c(CNCCc2c[nH]c3ccccc23)cc1C	?	.	?	11µM*	-72*
O=[N+]([O-])c1ccc(-[n+]2c(-c3ccccc3)cc(-c3ccccc3)cc2-c2ccccc2)cc1	-14%	.	i	-3%	-3
COc1ccc2nc(N3CCN(C(=O)CS(=O)(=O)c4ccc(C)cc4)CC3)sc2c1	?	.	.	-9%	.
CC(C(O)c1ccccc1)N(C)C/C=C/c1ccccc1 (configuration not stated)	.	-20%	i	.	.
CC1(C)C(=O)CC[C@]2(C)C3C(=O)C=C4[C@H]5C[C@@](C)(C(=O)O)CC[C@]5(C)CC[C@]4(C)[C@]3(C)CC[C@@H]12 (some centres not stated)	?	5%	i	6%	17
Cc1ccc(NC(=O)C2CCN(C(=O)c3cnn(-c4ccccc4)c3-n3cccc3)CC2)cc1Cl	14µM*	?	?	-27%	.
CCN1C(=O)NC(=O)/C(=C/c2cc(C)n(-c3sc(C)c(C)c3C#N)c2C)C1=O	-19%	-12%	i	-18%	-22
SMILES	TGFb inhibitor	ATXN2 expr inh	ATXN viability	HepG2 viability	IL-1B inflam inh
O=C(Nc1cccc(Br)c1)Oc1cccc2cccnc12	?	6.3µM*	?	2.8µM*	-23
O=C(CN1CCCC2CCCCC21)c1ccc(I)cc1 (configuration not stated)	5%	.	.	-3%	.
COC(COC(N)=O)C1=C(N2CC2)C(=O)C(C)=C(N2CC2)C1=O (configuration not stated)	?	3.5µM*	?	-89%	-113*
COP(=O)(/C=C/c1ccccc1)C(O)c1ccc(F)cc1 (configuration not stated)	6%	-12%	i	-82%	7
COC1C(C)OC(OC2CC(C)(O)Cc3cc4c(c(O)c32)C(=O)c2c(O)cc3c(c2C4=O)OC2OC3(C)C(O)C(N(C)C)C2O)C(OC)C1(C)OC (configuration not stated)	2µM*	?	?	30%	-99*
C=CCc1ccccc1OCCn1c(C2CC(=O)N(Cc3ccc(F)cc3)C2)nc2ccccc21 (configuration not stated)	16µM*	?	.	-108%	.
Cc1nn(Cc2ccc(Cl)cc2Cl)c(Cl)c1C(=O)O	3%	.	i	-8%	8
COc1ccccc1NC(=O)Oc1cccc(OC(=O)c2ccccc2)c1	0%	.	?	-13%	-4
CNCC(O)c1ccc(OC(=O)C(C)(C)C)c(OC(=O)C(C)(C)C)c1 (configuration not stated)	-2%	-2%	i	-32%	?
C[C@]12CC[C@H](O)CC1=CCC1C2CC[C@@]2(C)C1C[C@@H](O)[C@@H]2O (some centres not stated)	13%	5%	i	-1%	6
COc1cccc2c1C(=O)c1c(O)c3c(c(O)c1C2=O)C[C@@](O)(C(=O)CO)CC3OC1CC(N2CCOC(OC)C2)C(O)C(C)O1 (some centres not stated)	.	28µM*	45µM*	.	.
CC[n+]1c(/C=C/C=C/c2ccc(N(C)C)cc2)sc2ccccc21	?	?	.	-15%	-97*
C=CCC1=C(C)C(OC(=O)C2C(C=C(C)C)C2(C)C)CC1=O (configuration not stated)	.	?	40µM*	.	.
Fc1ccc(CCNCc2ccc(Br)cc2)cc1	-28%	-25%	i	-65%	-68*
Cc1cc(C)cc(N2C(=O)NC(=O)/C(=C\c3cccn3-c3ccccc3)C2=O)c1	?	?	?	-5%	-99*
CCCN(c1ccc(C(C)C)cc1)S(=O)(=O)c1ccc2c(c1)oc(=O)n2CC(=O)OCC	?	-38%	?	-41%	.
CCOP(=O)(CCP(=O)(OCC)OCC)OCC.C[CH2][Sn]([Cl])([Cl])[CH2]C	?	19µM*	?	2%	-100*
CCSc1cc(C2C(C#N)=C(N)Oc3n[nH]c(C)c32)c(C)o1 (configuration not stated)	?	-4%	i	-40%	-97*

Assay outcomes as filed in PubChem.
